In the supplement of paper PMC7530171:
Structures can show the parent of a compound that is named as a salt. ± gives the standard deviation.

Tested on: THP-1 macrophages infected with Mycobacterium tuberculosis H37Rv
Assay: intracellular M.tb growth inhibition relative to DMSO (0) and 4 uM bedaquiline (100); higher = stronger inhibition of intracellular bacterial growth
Settings: 10 µM; 4 days
Method: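 OICR kinase inhibitor library screened in duplicate at 10 uM against THP-1 macrophages (PMA-differentiated) infected with M. tuberculosis H37Rv-pTEC27 (tdTomato RFP), 4 days at 37 C. Rows with complete host cell loss (placeholder inhibition 0, cell loss 100) were removed.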

In order of rising “intracellular M.tb growth inhibition” value:
1. Cc1cc(Nc2cc(N3CCN(C)CC3)nc(/C=C/c3ccccc3)n2)n[nH]1  -329 ± 400%
2. C=CCn1c(=O)c2cnc(Nc3ccc(N4CCN(C)CC4)cc3)nc2n1-c1cccc(C(C)(C)O)n1  -188 ± 280%
3. CC(=O)c1ccc(N2CCOCC2)cc1O  -148 ± 170%
4. CC(=O)c1c(C)c2cnc(Nc3ccc(N4CCNCC4)cn3)nc2n(C2CCCC2)c1=O  -126 ± 210%
5. O=C1NC(=O)[C@@H](c2cn3c4c(cccc24)CCC3)[C@@H]1c1c[nH]c2ccccc12  -118 ± 200%
6. CCN(CCCOc1ccc2c(Nc3cc(CC(=O)Nc4cccc(F)c4)[nH]n3)ncnc2c1)CCOP(=O)(O)O  -79.3 ± 96%
7. COc1cc2ncnc(Nc3cccc(Br)c3)c2cc1OC  -64 ± 39%
8. C[C@@H](N)[C@H]1CC[C@H](C(=O)Nc2ccncc2)CC1  -59.3 ± 110%
9. CN(C)S(=O)(=O)c1ccc2c(c1)/C(=C/c1cc3c([nH]1)CCCC3)C(=O)N2  -51.7 ± 62%
10. COc1cc(Oc2ccnc3cc(OC)c(OC)cc23)ccc1NC(=O)NC(C)c1nccs1 (racemic)  -40.9 ± 140%
11. Cc1cc(N2CCOCC2)cc2[nH]c(-c3c(NC[C@@H](O)c4cccc(Cl)c4)cc[nH]c3=O)nc12  -36.6 ± 15%
12. COc1cc(OC)c(/C=C/S(=O)(=O)Cc2ccc(OC)c(NCC(=O)O)c2)c(OC)c1  -33.5 ± 120%
13. CC[C@H](CO)Nc1nc(NCc2ccccc2)c2ncn(C(C)C)c2n1 [Roscovitine]  -23.1 ± 47%
14. NC(=O)Nc1sc(-c2ccc(F)cc2)cc1C(N)=O  -19 ± 13%
15. Nc1nc(OCC2CCCCC2)c2[nH]cnc2n1  -15.1 ± 19%
16. COc1ccc(OC)c2c(=S)c3ccccc3[nH]c12  -14.9 ± 44%
17. Cc1ccc(F)c(NC(=O)Nc2ccc(-c3cccc4[nH]nc(N)c34)cc2)c1  -14.6 ± 21%
18. Cn1cnc2c(NCc3ccccc3)nc(NCCO)nc21 [Olomoucine]  -10.5 ± 23%
19. Cc1cc(Nc2cc(N3CCN(C)CC3)nc(Sc3ccc(NC(=O)C4CC4)cc3)n2)n[nH]1  -6.87 ± 4.6%
20. Clc1ccc(Nc2nnc(Cc3ccncc3)c3ccccc23)cc1 [Vatalanib dihydrochloride]  -2.9 ± 24%
21. COc1ccc2c3n(c(=NC(=O)c4cccnc4)nc2c1OC)CCN3  -0.0325 ± 8.7%
22. COc1cc2ncc(-c3ccccc3)nc2cc1OC [Tyrphostin AG-1296]  1.21 ± 2%
23. COCC(=O)NC/C=C/c1ccc2ncnc(Nc3ccc(Oc4ccc(C)nc4)c(C)c3)c2c1  5.71 ± 95%
24. CN(C)c1ccc(/C=C2/C(=O)Nc3ccccc32)cc1  5.91 ± 3.3%
25. COc1cc2c(Oc3ccc4[nH]c(C)cc4c3F)ncnc2cc1OCCCN1CCCC1 [Cediranib]  6.57 ± 9.3%
26. O=S(=O)(c1cccc2cnccc12)N1CCCNCC1 [Fasudil HCl]  6.96 ± 7.6%
27. O=c1c(-c2ccc(O)cc2)coc2cc(O)cc(O)c12 [Genistein]  10.7 ± 10%
28. O=C(C=Cc1ccccc1)NC(NC(=S)Nc1ccc(Cl)cc1)C(Cl)(Cl)Cl (stereo not given)  12.9 ± 18%
29. NC(=O)c1ccc(-c2nc(-c3ccccn3)c(-c3ccc4c(c3)OCO4)[nH]2)cc1  17.9 ± 36%
30. Nc1nccc(-c2ccc3noc(-c4ccc(Cl)cc4)c3c2)n1 [PIM 1 Inhibitor 2]  20.6 ± 8.4%
31. O=C(Nc1ccc(-c2cn[nH]c2)cc1)C1COc2ccccc2O1 (stereo not given) [Rho Kinase Inhibitor V]  27.7 ± 10%
32. Nc1ncnc2nc(-c3ccc(N4CCOCC4)nc3)cc(-c3cccc(Br)c3)c12 [ABT-702 dihydrochloride]  29.6 ± 24%
33. O=[N+]([O-])c1ccc(-c2nc(-c3ccc(F)cc3)c(-c3ccncc3)[nH]2)cc1  36.6 ± 3.6%
34. COc1cc2ncn(-c3cc(OCc4ccccc4C(F)(F)F)c(C(N)=O)s3)c2cc1OC  38.7 ± 14%
35. Cc1[nH]c(/C=C2\C(=O)Nc3ccc(S(=O)(=O)N(C)c4cccc(Cl)c4)cc32)c(C)c1C(=O)N1CCN(C)CC1  41.9 ± 66%
36. C=CC[C@@H]1/C=C(\C)C[C@H](C)C[C@H](OC)[C@H]2O[C@@](O)(C(=O)C(=O)N3CCCC[C@H]3C(=O)O[C@H](/C(C)=C/[C@@H]3CC[C@@H](O)[C@H](OC)C3)[C@H](C)[C@@H](O)CC1=O)[C@H](C)C[C@@H]2OC  42 ± 7.7%
37. O=C1NC(=O)/C(=C/c2ccc3c(c2)OC(F)(F)O3)S1  42.5 ± 35%
38. CC[C@@H]1/C=C(\C)C[C@H](C)C[C@H](OC)[C@H]2O[C@@](O)(C(=O)C(=O)N3CCCC[C@H]3C(=O)O[C@H](/C(C)=C/[C@@H]3CC[C@H](Cl)[C@H](OC)C3)[C@H](C)[C@@H](O)CC1=O)[C@H](C)C[C@@H]2OC [Pimecrolimus]  45.4 ± 4.6%
39. COc1cc(C[C@H]2C(=O)OC[C@@H]2Cc2ccc(OC)c(OC)c2)ccc1O [Arctigenin]  46 ± 8.1%
40. CN1CCC(COc2cnc(-c3cccc(Cn4nc(-c5cccc(C#N)c5)ccc4=O)c3)nc2)CC1  48.3 ± 68%
